FBPA coupling cs = coupling enzyme interference in Giardia aldolase counter-screen | activity change, negative = inhibition, % at 58.2 µM, hits read low | AID 2472 | 290,000 compounds, 0.67% hits | coupling enzyme system counterscreen, AmpLite Red fluorescence; in the data active = activity change below about -30%; also: % is scaled to controls: 0 for no effect and ±100 for the full control effect
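Final compound at 57.5 uM, incubated 10 min at RT with coupling enzyme reagent (glyceraldehyde-3-phosphate), then 20 min with substrate and AmpLite Red detection. Fluorescence read at 525/598 nm; tests interference with the coupling assay, not aldolase inhibition.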
TCR act = T cell receptor activation | primary human leukocytes, anti-CD3, IL-2 HTRF, 48 h | Potency, µM (top dose mostly 9.22 µM), without a hit: at the top dose activation of IL-2 secretion, actives largely listed as activators | 330,000 tested, under 10 active | AID 504894; also: % of control where 0% means no effect
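Compounds are tested in HTS on primary human leukocytes co-incubated with a-CD3 beads for 48 hr. IL-2 output is measured by time-resolved FRET.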
NPSR antag = neuropeptide S receptor (human) antagonism, cAMP. Q6W5P4. CHO-NPSR cells, cAMP TR-FRET, antagonist mode. Potency, µM (doses to about 38.3 µM), inactives show top-dose activity change, negative = inhibition, actives largely listed as inhibitors. 220,000 compounds, 1% hits; also: potency is read from the fitted curve at half-maximal effect; % is scaled to controls: 0 for no effect and ±100 for the full control effect; nearly all actives have a fitted effect of over 50% in size
TSHR antag = blocks TSH signaling through the human TSH receptor; P16473; TSHR-expressing cells, TSH-stimulated cAMP HTRF, 2 h; stronger effect = lower value; activity change, negative = inhibition, % at 11.5 µM; 330,000 compounds, 0.2% hits; AID 504810;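 active = activity change below a set negative limit, meaning inhibition stronger than a set level, cut at about -70% in these data; inconclusive = activity change between two set negative limits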; also: % is scaled to controls: 0 for no effect and ±100 for the full control effect
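Freshly harvested TSHR cells receive pin-tooled compound, then EC80 TSH at 4nM final. After 2 hours at 37 deg C, antibody in lysis buffer and cAMP-d2 are added; 30 minutes at ambient temperature precede the HTRF read.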
TRb-SRC2 inh = TRbeta-SRC2 interaction inhibition; TRbeta-SRC2 peptide binding, fluorescence polarization; receptor liganded with 1 µM T3; P10828; Potency, µM (top dose mostly 106 µM), without a hit: at the highest dose activity change, negative = inhibition, hits mostly inhibitors; 280,000 compounds, 0.065% hits;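 also: potency is read from the fitted curve at half-maximal effect; plate controls were bound peptide for no effect and peptide without receptor for full effect; nearly all actives have a fitted effect of over 50% in size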
Target sequence (P10828 whole entry, looked up): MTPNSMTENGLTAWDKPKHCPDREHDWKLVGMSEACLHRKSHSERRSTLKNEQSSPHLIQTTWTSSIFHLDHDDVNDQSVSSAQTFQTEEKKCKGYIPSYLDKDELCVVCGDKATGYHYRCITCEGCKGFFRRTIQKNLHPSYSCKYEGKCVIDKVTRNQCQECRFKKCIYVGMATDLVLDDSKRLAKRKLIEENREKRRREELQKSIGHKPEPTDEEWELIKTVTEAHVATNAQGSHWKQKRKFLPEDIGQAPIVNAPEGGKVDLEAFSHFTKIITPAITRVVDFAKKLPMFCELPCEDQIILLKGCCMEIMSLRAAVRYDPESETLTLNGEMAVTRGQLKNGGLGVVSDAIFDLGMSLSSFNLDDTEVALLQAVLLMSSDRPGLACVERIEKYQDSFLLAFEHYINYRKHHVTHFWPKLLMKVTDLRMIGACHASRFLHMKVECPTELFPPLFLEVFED
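Binding of a 20-amino-acid Texas Red SRC2 peptide (20 nM) to TRb ligand-binding domain (0.6 uM) with agonist T3 at 1 uM was followed by fluorescence polarization after a 5 hr room-temperature incubation.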
TR SRC2 fluor cs = Texas Red fluorescence interference in TRb-SRC2 counter-screen; 280,000 compounds, 0.29% hits; Potency, µM (titrated, usually from 106 µM), without a hit: top-dose fluorescence change, negative = quenching; TRb/SRC2 Texas Red total fluorescence interference; active = well fitted curve in either direction with a large enough effect; inconclusive = small, poorly fitted or top-dose-only effect; also: potency is read from the fitted curve at half-maximal effect; % is scaled to controls: 0 for no effect and ±100 for the full control effect
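Human TRb ligand-binding domain at 0.6 uM with 20 nM Texas Red SRC2 peptide in Tris buffer containing 1 uM T3 and 5% DMSO, incubated with compound 5 h at ambient temperature. Total fluorescence (555/632 nm) calculated as parallel + 2 × perpendicular.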
Numbers without * were called inactive; [ ] = remark or other dose. Sampled rows, rich in hits. Any-hit rate of the full collection: about 1%. Unless noted, calls follow the shape of the dose curve; as a rule, active = well fitted curve in the direction sought with a large enough effect; inconclusive = small, poorly fitted or top-dose-only effect, or another doubt; inactive = no such curve, though single readings can be large; an effect the other way counts as inactive or inconclusive.

Cc1nc(-c2cccc(NC(=O)c3ccc(-n4nccc4C)cc3)c2)cs1 was read as TCR act 3.3% and TSHR antag -72.1*.
Screening CC[C@H](C)[C@H](NC(=O)[C@H](CO)NC(=O)[C@H](C)NC(=O)[C@H](C)NC(=O)[C@H](CCC(N)=O)NC(=O)[C@H](CCCCN)NC(=O)[C@H](CCCN=C(N)N)NC(=O)[C@@H](N)CS)C(=O)N[C@@H](CCCCN)C(=O)N[C@H](C(=O)N[C@@H](C)C(=O)N[C@H](C(=O)N[C@@H](CO)C(=O)O)C(C)C)C(C)C returned FBPA coupling cs 1.2, TRb-SRC2 inh -2.1% and TR SRC2 fluor cs -1.0%.
Screening CS(=O)(=O)n1nc(-c2ccc(Cl)cc2)nc1N returned FBPA coupling cs -6.7, TCR act 3.5%, NPSR antag -6.8%, TSHR antag 2.5, TRb-SRC2 inh -5.8% and TR SRC2 fluor cs -6.3%.
Screening O=C(NCc1cccs1)C1CCN(C(=O)N2CCOc3ccccc32)CC1 returned TRb-SRC2 inh -10.2% and TR SRC2 fluor cs 0.562µM*[quencher].
Screening Cc1cccn2c(=O)c(/C=C(\C#N)C(=O)NC3CCS(=O)(=O)C3)c(N3CC(C)OC(C)C3)nc12 (configuration not stated) returned FBPA coupling cs 1.9, TCR act -3.7%, NPSR antag 8.2%, TSHR antag 4.0, TRb-SRC2 inh -2.6% and TR SRC2 fluor cs 0.6%.
Screening CCOC(=O)c1c(N)sc2c1CCN(Cc1ccccc1)C2 returned FBPA coupling cs -3.7, TRb-SRC2 inh 11.7% and TR SRC2 fluor cs 2.9%.
For Cc1ccccc1C(=O)Nc1sc(C)c(C)c1C(=O)c1ccccc1 the results were FBPA coupling cs 1.3, TCR act 4.5%, NPSR antag -24.1%[46.1 µM], TSHR antag 4.0, TRb-SRC2 inh 10.0% and TR SRC2 fluor cs 1.0%.
`Cc1ccc(-n2ncc3c(N(C)Cc4ccccc4)ncnc32)cc1` gave TRb-SRC2 inh 0.4% and TR SRC2 fluor cs 0.5%.
Screening COc1ccc(OCc2n(CC(=O)OC3CC(C)CCC3C(C)C)c3ccccc3[n+]2C)cc1 (configuration not stated) returned FBPA coupling cs -0.3, TCR act 5.4%, NPSR antag 10µM*, TSHR antag 21.6, TRb-SRC2 inh 3.2% and TR SRC2 fluor cs -2.3%.
`O=C1/C(=C/c2ccc([N+](=O)[O-])cc2)C=C(c2ccccc2)N1c1ccccc1` gave FBPA coupling cs 2.2, TCR act -0.9%, NPSR antag -19.5%[46.1 µM], TSHR antag 1.5, TRb-SRC2 inh -0.3% and TR SRC2 fluor cs -2.2%.
CSc1nsc(/C=C/Nc2ccc(F)cc2)c1C#N was read as FBPA coupling cs -19.4, TCR act -1.4%, NPSR antag -11.8%, TSHR antag 4.1, TRb-SRC2 inh -5.7% and TR SRC2 fluor cs -1.2%.
Screening O=C(O)c1ccccc1C(=O)c1ccc2c(c1)N(Cc1cccc(F)c1)C(=O)CO2 returned FBPA coupling cs -41.7*, TCR act -1.5%, NPSR antag -10.8%, TSHR antag -8.6, TRb-SRC2 inh 5.4% and TR SRC2 fluor cs -1.8%.
Screening CO[Si](CCCOCC1CO1)(OC)OC (configuration not stated) returned TRb-SRC2 inh 0.3%[201 µM] and TR SRC2 fluor cs -0.6%[201 µM].
Screening COc1cc(C2C(=O)c3ccccc3C2=O)ccc1O returned FBPA coupling cs -0.6, TCR act -7.2% and TSHR antag 37.2.
`COC1=C(Nc2ccc(OC)cc2)C(=O)c2ccccc2C1=O` gave FBPA coupling cs -33.8*, TCR act 3.6%[46.1 µM], NPSR antag -29.8%, TSHR antag 0.0, TRb-SRC2 inh -25.4% and TR SRC2 fluor cs -12.7%.
`CN=C(N)NCC1CCOC1` (configuration not stated) gave TRb-SRC2 inh 2.4%[201 µM] and TR SRC2 fluor cs 1.4%[201 µM].
`CC(C)OCCCNC(=O)C(=O)Nc1ccc2nc3n(c(=O)c2c1)CCCCC3` gave TRb-SRC2 inh 8.4% and TR SRC2 fluor cs -0.9%.
`CCCCCCCC1CCC(=O)O1` (configuration not stated) gave TRb-SRC2 inh 8.2%[201 µM] and TR SRC2 fluor cs -3.2%[201 µM].
Screening COc1cccc(O)c1O returned FBPA coupling cs -32.7*, TRb-SRC2 inh -4.9% and TR SRC2 fluor cs -2.4%.
Cn1c(COc2ccccc2)nnc1SCCSc1nnc(COc2ccccc2)n1C was read as FBPA coupling cs 2.2, TCR act -0.1%, NPSR antag -21.8%[46.1 µM], TSHR antag -3.5, TRb-SRC2 inh 2.7% and TR SRC2 fluor cs -1.4%.
`CCOc1cc(/C=C2/C(=N)N3OC(C)=CC3=NC2=O)ccc1OCCOc1ccccc1` gave FBPA coupling cs 3.1, TCR act -0.6%, NPSR antag 10µM*, TSHR antag -1.3, TRb-SRC2 inh -8.6% and TR SRC2 fluor cs -8.0%.
For CCOC(=O)C1CCN(C(=O)c2ccc3c(c2)sc2nc(-c4ccc(C)cc4)cn23)CC1 the results were TRb-SRC2 inh -8.2% and TR SRC2 fluor cs inconclusive.
O=C(CS(=O)(=O)c1cccc2nsnc12)NCc1ccccc1 was read as TRb-SRC2 inh 1.5% and TR SRC2 fluor cs 3.2%.
Screening CS(=O)(=O)c1nc(-c2ccc(Br)cc2)cc(-c2ccccc2)c1C#N returned FBPA coupling cs 0.2, NPSR antag 7.94µM*, TSHR antag inconclusive, TRb-SRC2 inh 0.2% and TR SRC2 fluor cs -0.5%.
`CC(=O)N1c2ccc(S(=O)(=O)N3CCC(C(=O)N4CCN(c5cc(Cl)ccc5C)CC4)CC3)cc2CC1C` (configuration not stated) gave TCR act -4.5% and TSHR antag -0.5.
For Cc1sc(NC(=O)CCl)c(C(=O)c2ccccc2)c1C the results were FBPA coupling cs 14.9, TCR act 5.3%, NPSR antag 7.94µM*, TSHR antag 1.6, TRb-SRC2 inh -3.0% and TR SRC2 fluor cs 3.1%.
`COc1ccc(/C=C2\N=C(c3ccccc3)N(c3ccc(C(=O)O)cc3)C2=O)cc1OC` gave FBPA coupling cs 1.4, TCR act 7.4%, NPSR antag 12.6µM*, TSHR antag -14.1, TRb-SRC2 inh 6.1% and TR SRC2 fluor cs -5.6%.
O=C(CCCCCn1c(=S)[nH]c2ccc(N3CCOCC3)cc2c1=O)NCc1ccc(Cl)cc1 was read as FBPA coupling cs 1.0, NPSR antag 10µM*, TSHR antag 24.3, TRb-SRC2 inh -8.0% and TR SRC2 fluor cs -2.7%.
CCCn1c(/C=C/c2ccco2)nc2ccccc21 was read as FBPA coupling cs -10.4, TCR act 4.9%[46.1 µM], NPSR antag -0.6%[46.1 µM], TSHR antag 25.0, TRb-SRC2 inh -19.5%[53 µM] and TR SRC2 fluor cs 3.55µM*[quencher].
For COc1ccc(N2CCN(CCCNC(=O)C3COc4ccc(OC)cc4C3)CC2)cc1 (configuration not stated) the results were TRb-SRC2 inh 9.2% and TR SRC2 fluor cs -4.8%.
Screening O=C(OCCc1cc2ccccc2c(=O)o1)c1ccccc1C(F)(F)F returned TCR act -5.4% and TSHR antag -71.2*.
